Results from PubChem BioAssay (Tox21).
Where “and” joins values, the source holds several entries; their conditions need not be identical. Equal values may be shown once. Records with an inconclusive call do not appear. Where a call stands in place of a potency, no number is given. Calls of active or inactive are those of the source. Unless noted, calls come from the whole dose curve; as a rule, active = well fitted curve in the direction sought with a large enough effect in the repeat runs; inconclusive = weak or mixed curves; inactive = no such curve, though single readings can be large; an effect the other way counts as inactive or inconclusive.

How the values were obtained:
[1] = qHTS assay for small molecules that induce genotoxicity in human embryonic kidney cells expressing luciferase-tagged ATAD5 (AID 651632); note: nearly all actives have a fitted effect of over 15% in size
How it was run: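 A rise in luciferase signal from ATAD5-tagged HEK293T cells marks genetic stress. Cells were exposed to compounds for 16 hr at 37C, 5% CO2, then luciferase was quantified after a 30 min room-temperature incubation with Amplite.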

[2] = qHTS assay for small molecule agonists of the p53 signaling pathway - cell viability (AID 651633; calls by dose curve; note: nearly all actives have a fitted effect of over 30% in size; note: potency is the fitted concentration of half-maximal effect)
How it was run: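 p53RE-bla cells were treated with compound for 16 hours at 37 C. Cytotoxicity was then measured as CellTiter-Glo luminescence after 30 min at room temperature.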

[3] = qHTS assay for small molecules that induce genotoxicity in human embryonic kidney cells expressing luciferase-tagged ATAD5 - cell viability (AID 651634; calls by dose curve; note: nearly all actives have a fitted effect of over 25% in size; note: potency is the fitted concentration of half-maximal effect)
How it was run: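 Cytotoxicity counter-readout: after 15.5 hr compound treatment at 37C, live-cell protease activity in ATAD5-luciferase HEK293T cells measured by CellTiter-Fluor fluorescence, 30 min development at 37C.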

[4] = qHTS assay for small molecule disruptors of the mitochondrial membrane potential - cell viability (AID 720634; calls by dose curve; note: nearly all actives have a fitted effect of over 20% in size; note: potency is the fitted concentration of half-maximal effect)
How it was run: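 Cytotoxicity was quantified from ATP content by CellTiter-Glo luminescence in the same wells as the MMP dye read-out. HepG2 (2,000 cells/well) were plated overnight and exposed to compounds for 1 hr at 37 C.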

[5] = qHTS assay to test for compound auto fluorescence at 590 nm (red) in HepG2 cells (AID 720674)
How it was run: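 Fluorescence at 590 nm emission following 540 nm excitation was recorded from HepG2 wells one hour after compound transfer, with DMSO-only wells as vehicle and Rose Bengal sodium equivalency as the scale.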

[6] = qHTS assay to test for compound auto fluorescence at 535 nm (green) in HepG2 cells (AID 720675)
[7] = qHTS assay to test for compound auto fluorescence at 590 nm (red) in HEK293 cells (AID 720679)
How it was run: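 Red autofluorescence, HEK293 cells: 2,000 cells/well; attach 4-5 hr 37C; add 23 nL cpd or DMSO; incubate o/n 37C 5% CO2; read Ex540/Em590; Rose Bengal sodium reference.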

[8] = qHTS assay to test for compound auto fluorescence at 460 nm (blue) in HEK293 cells (AID 720678)
How it was run: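 Intrinsic compound fluorescence is recorded in live HEK293 cultures after overnight incubation at 37C, 5% CO2, using excitation 405 nm and emission 460 nm. Values are referenced to triamterene.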

[9] = qHTS assay for small molecule disruptors of the mitochondrial membrane potential (AID 720635); note: potency is the fitted concentration of half-maximal effect
How it was run: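 HepG2 cells exposed to compound 1 hr at 37C, then Mito-MPS dye 30 min. Ratio read of aggregate (540/590 nm) versus monomer (490/535 nm) fluorescence.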

Row | Compound | Potency [1] | Potency [2] | Potency [3] | Potency [4] | outcome [5] | outcome [6] | outcome [7] | outcome [8] | Potency [9]
1 | CC(Cl)C(C)Cl (stereo unspecified) | inactive | inactive | inactive | inactive | inactive | inactive | inactive |  | 
2 | CCC(Cl)CCl (stereo unspecified) | inactive | inactive | inactive | inactive | inactive | inactive | inactive |  | 
3 | C=C(C#N)CCC#N | inactive | inactive | inactive | inactive | inactive | inactive |  |  | 
4 | ClCC(Br)CBr (stereo unspecified) | inactive | inactive | inactive | inactive | inactive | inactive | inactive | inactive | 
5 | O=S(=O)(O)C(F)(F)C(F)(F)C(F)(F)C(F)(F)F | inactive | inactive | inactive | inactive | inactive | inactive | inactive | inactive | 
6 | NCC(CC(=O)O)c1ccc(Cl)cc1 (stereo unspecified) | inactive | inactive | inactive | inactive | inactive |  |  | inactive | inactive
7 | CCOP(=S)(OCC)SCSCC | inactive | inactive | inactive | inactive | inactive | inactive | inactive | inactive | 
8 | O=Cc1ccc2c(c1)OCO2 | inactive | inactive | inactive | inactive | inactive | inactive | inactive | inactive | inactive
9 | CCOC(=O)[C@]1(c2ccccc2)Oc2ccccc2[C@@H]1N | inactive | inactive | inactive | inactive | inactive | inactive | inactive |  | 
10 | Oc1ccc(Cl)c(Cl)c1Cl | inactive | inactive | inactive | inactive | inactive |  | inactive | inactive | 4.49 µM (active)
11 | Cc1ccc(N)cc1C | inactive | inactive | inactive | inactive | inactive | inactive |  | inactive | 
12 | CC(C)(OO)c1ccccc1 | inactive | inactive | inactive | inactive | inactive | inactive | inactive |  | inactive
13 | c1ccc(CN2CCNCC2)cc1 | inactive | inactive | inactive | inactive | inactive | inactive | inactive | inactive | inactive
14 | O=C(O)c1ccccc1C(=O)Nc1cccc2ccccc12 | inactive | inactive | inactive | inactive | inactive | inactive | inactive |  | 
15 | O=C(C(Cl)(Cl)Cl)C(Cl)(Cl)Cl | inactive | inactive | inactive | inactive | inactive | inactive | inactive | inactive | 
16 | CCCCCCCCCCOC(=O)c1ccccc1C(=O)OCCCCCCCCCC | inactive | inactive | inactive | inactive | inactive |  | inactive | inactive | inactive
17 | CCCN(CCC)c1c([N+](=O)[O-])cc(S(C)(=O)=O)cc1[N+](=O)[O-] | inactive | inactive | inactive |  | inactive | inactive | inactive | inactive | 

Row | Compound | Potency [1] | Potency [2] | Potency [3] | Potency [4] | outcome [5] | outcome [6] | outcome [7] | outcome [8] | Potency [9]
18 | O=[Se]=O | inactive | inactive | 764 nM (active) |  | inactive | inactive | inactive |  | 
19 | CC(C)N(C(=O)COc1nnc(C(F)(F)F)s1)c1ccc(F)cc1 | inactive | inactive | inactive |  | inactive | inactive | inactive | inactive | 
20 | COP(=S)(OC)Oc1cc(Cl)c(I)cc1Cl | inactive | inactive | inactive |  | inactive | inactive | inactive | inactive | 
21 | C[C@H]1CNCCc2ccc(Cl)cc21 | inactive | inactive | inactive | inactive | inactive |  | inactive |  | 
22 | CCCCc1c(C)nc(NCC)nc1OS(=O)(=O)N(C)C | inactive | inactive | inactive |  | inactive | inactive | inactive | inactive | 
23 | O=C(O)CC(Cl)C(=O)O (stereo unspecified) | inactive | inactive | inactive |  | inactive | inactive | inactive | inactive | 
24 | COC1=CC(=O)O[C@@H](CCc2ccccc2)C1 | inactive | inactive |  | inactive | inactive | inactive | inactive | inactive | inactive
25 | O=[N+]([O-])c1ccc(F)c([N+](=O)[O-])c1 | inactive | inactive | 10.6 µM (active) and 27.6 µM (active) |  | inactive | inactive | inactive | inactive | 
26 | CCOP(=S)(OCC)SCn1nnc2ccccc2c1=O | inactive | 27.3 µM (active) |  | 27.3 µM (active) | inactive | inactive | inactive | inactive | 
27 | CCc1ccc(C(=O)NN(C(=O)c2cc(C)cc(C)c2)C(C)(C)C)cc1 | inactive | inactive | 486 nM (active) |  | inactive |  |  | inactive | 
28 | CCCCC(CC)COP(=O)(Oc1ccccc1)Oc1ccccc1 (stereo unspecified) | inactive | inactive | inactive |  | inactive | inactive | inactive | inactive | 
29 | C=CC(=O)OC(C)(C)C | inactive | inactive | inactive |  | inactive | inactive | inactive | inactive | 
30 | O=C(OC1CCCCC1)c1ccccc1C(=O)OC1CCCCC1 | inactive | inactive | inactive |  | inactive |  | inactive | inactive | 
31 | CCn1cc[n+](C)c1 | inactive | inactive | inactive | inactive | inactive |  | inactive | inactive | 
32 | CC1C(=O)C[C@]2(C(C)C)C[C@H]12 (stereo partly specified) | inactive | inactive |  | inactive | inactive | inactive | inactive |  | inactive
33 | c1cc2ccc3cccc4ccc(c1)c2c34 | inactive | inactive | inactive |  | inactive |  | inactive | inactive | 
